We go through 30 compounds from PubChem BioAssay (Tox21).

Inconclusive results are not listed. Unmarked numbers belong to inactive results. Unless noted, calls come from the whole dose curve.
% is set by controls: 0 for no effect and ±100 for the full control effect.

Sequence of Vitamin D3 receptor (Homo sapiens) (P11473 whole entry, looked up): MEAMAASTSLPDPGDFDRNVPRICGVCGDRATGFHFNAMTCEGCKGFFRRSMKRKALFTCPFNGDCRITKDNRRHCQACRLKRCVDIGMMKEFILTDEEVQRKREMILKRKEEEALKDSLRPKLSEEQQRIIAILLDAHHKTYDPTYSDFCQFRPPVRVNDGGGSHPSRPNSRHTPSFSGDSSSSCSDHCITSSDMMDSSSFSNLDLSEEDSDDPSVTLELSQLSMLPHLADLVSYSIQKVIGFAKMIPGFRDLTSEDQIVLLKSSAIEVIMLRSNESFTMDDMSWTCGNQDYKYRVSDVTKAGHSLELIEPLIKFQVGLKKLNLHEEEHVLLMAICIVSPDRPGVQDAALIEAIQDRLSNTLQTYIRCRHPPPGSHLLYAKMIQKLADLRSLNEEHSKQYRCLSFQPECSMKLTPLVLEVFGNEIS

System in the first experiment: not listed separately
The experiment can be described thus: qHTS assay to identify small molecule antagonists of the farnesoid-X-receptor (FXR) signaling pathway - cell viability counter screen (AID 743221; active = well fitted cell-killing curve with a large enough effect in the repeat runs, not every such curve was filed as active; note: nearly all actives have a fitted effect of over 50% in size). The conditions noted are these: FXR-bla HEK293T viability, CellTiter-Glo luminescence, 16 h; series mostly up to 62.6 µM; activity change, negative = cytotoxicity: at the top concentration. The method, boiled down:
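FXR-UAS-bla HEK 293T cells were treated with test compounds plus chenodeoxycholic acid (50 uM final) for 16 h at 37 C. Cell viability in the same wells was then read as CellTiter-Glo luminescence after 30 min at room temperature.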
In the case of `CC(Cl)COP(=O)(OCC(C)Cl)OCC(C)Cl` (configuration not stated), the “activity change, negative = cytotoxicity” value is 5.83%.

As to `CCNC(=O)NCCCOc1cccc(CN2CCCCC2)c1`, the “activity change, negative = cytotoxicity” value is 0.0702%.

Turning to `Cc1ncc([N+](=O)[O-])n1CC(O)CCl` (configuration not stated), the “activity change, negative = cytotoxicity” value was 5.2%.

Consider `COCCOCCOCCOC`, for which the “activity change, negative = cytotoxicity” value was 7.97%.

Take `CCCCC/C=C/CC(=O)OC`: the “activity change, negative = cytotoxicity” value is -4.53%.

Regarding `O=C(c1ccc2c(c1)C(=O)OC2=O)c1ccc2c(c1)C(=O)OC2=O`, the “activity change, negative = cytotoxicity” value is 2.43%.

As to `NC(=O)NC(=O)Cc1ccccc1`, the “activity change, negative = cytotoxicity” value was 9.52%.

Regarding `CCOC(=O)CC(CC(=O)OCC)(OC(C)=O)C(=O)OCC`, the “activity change, negative = cytotoxicity” value was 0.711%.

As for `CCC1COC(=O)O1` (configuration not stated), the “activity change, negative = cytotoxicity” value is 1.11%.

Regarding `COCC(=O)Nc1c(I)c(C(=O)NCC(O)CO)c(I)c(C(=O)N(C)CC(O)CO)c1I` (configuration not stated), the “activity change, negative = cytotoxicity” value was -1.03%.

Turning to `CCS(=O)(=O)CCn1c([N+](=O)[O-])cnc1C`, the “activity change, negative = cytotoxicity” value is -2.32%.

For `NC(=O)NNC(N)=O`, the “activity change, negative = cytotoxicity” value was 13.2%.

Turning to `Cc1ccccc1C`, the “activity change, negative = cytotoxicity” value was 2.37% [at 81.1 µM].

Another experiment addresses Vitamin D3 receptor (Homo sapiens) (UniProt P11473). The experiment can be described thus: qHTS assay to identify small molecule agonists of the vitamin D receptor (VDR) signaling pathway (AID 743222). The conditions noted are these: HEK293T VDR-UAS-bla, beta-lactamase FRET ratio, 16 h; series mostly up to 63.5 µM; activation: at the top concentration. The method, boiled down: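 Beta-lactamase reporter readout (LiveBLAzer B/G FRET, 2 h RT) in VDR-bla cells after 16 h compound treatment at 37C, 5% CO2; cells pre-incubated 4 h before pin transfer of DMSO solutions.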
For the compound `C=C[C@@H](C)CCC=C(C)C`, the “activation” value was 6.14%.

Consider `CCC(=O)c1ccc(O)cc1`, for which the “activation” value was -0.0382%.

Regarding `CCc1nccnc1C`, the “activation” value is -3.35%.

In the case of `CC(C)COC(=O)CCCCC(=O)OCC(C)C`, the “activation” value was -3.27%.

In the case of `Cc1cc(O)c2c(c1)C(=O)c1cccc(O)c1C2=O`, the “activation” value is -9.08%.

With `OCCCCCCCl`, the “activation” value was -4.18% [at 81.1 µM].

Regarding `C[C@H](CCC(=O)NCC(=O)O)[C@H]1CC[C@H]2[C@@H]3[C@H](O)C[C@@H]4C[C@H](O)CC[C@]4(C)[C@H]3C[C@H](O)[C@]12C`, the “activation” value is -3.2%.

Turning to `O=C1NC2NC(=O)NC2N1` (configuration not stated), the “activation” value was -10.3%.

Consider `CCOC(=O)CCc1ccccc1`, for which the “activation” value was 6.85%.

As for `Cc1ccccc1OCC1CO1` (configuration not stated), the “activation” value was -1.09% [at 81.1 µM].

As to `Cc1cccc(Nc2ccncc2S(=O)(=O)NC(=O)NC(C)C)c1`, the “activation” value was 8.03%.

Turning to `CC1=CC[C@H](CC=O)C1(C)C`, the “activation” value was 1.01%.

As for `NS(=O)(=O)c1cc2c(cc1Cl)NC(CC1CCCC1)NS2(=O)=O` (configuration not stated), the “activation” value was 3.4%.

For `COc1cccc2sc(N)nc12`, the “activation” value is 1.52% [at 81.1 µM].

Consider `CN(C)CCCNCCC#N`, for which the “activation” value was 0.743%.

As for `C=CCOC(=O)c1ccc(C(=O)OCC=C)c(C(=O)OCC=C)c1`, the “activation” value was -7.31%.

Consider `Nc1ccc(/C=C/c2ccc(N)cc2S(=O)(=O)O)c(S(=O)(=O)O)c1`, for which the activation was 1.93% [at 0.554 µM].

Take `CC(Cl)COP(=O)(OCC(C)Cl)OCC(C)Cl` (configuration not stated): the “activation” value was -0.231%.

`CCNC(=O)NCCCOc1cccc(CN2CCCCC2)c1`: the “activation” value was 8.82%.

Turning to `Cc1ncc([N+](=O)[O-])n1CC(O)CCl` (configuration not stated), the “activation” value is 4.44%.

As for `COCCOCCOCCOC`, the “activation” value was -2.28%.

Consider `CCCCC/C=C/CC(=O)OC`, for which the “activation” value was 7.93%.

`O=C(c1ccc2c(c1)C(=O)OC2=O)c1ccc2c(c1)C(=O)OC2=O`: the “activation” value is 6.4%.

In the case of `NC(=O)NC(=O)Cc1ccccc1`, the “activation” value was 0.23%.

With `CCOC(=O)CC(CC(=O)OCC)(OC(C)=O)C(=O)OCC`, the “activation” value is 0.144%.

For `CCC1COC(=O)O1` (configuration not stated), the “activation” value is -3.8%.

For the compound `CCS(=O)(=O)CCn1c([N+](=O)[O-])cnc1C`, the “activation” value was 6.43%.

Turning to `NC(=O)NNC(N)=O`, the “activation” value was 7.03%.

For `Cc1ccccc1C`, the “activation” value was 3.52% [at 81.1 µM].
